# Measured values reported in ChEMBL document CHEMBL3988442, “University of Dundee, Small-Polar-MMV Screening Library” (2021).
# Several values for one entry are separate records, joined by “and”; a condition that tells them apart may be missing. Equal values may be shown once. About 900 (1.7%) of roughly 53,000 compounds showed an effect of 50% or more. Many of the other results were omitted from the sample, so strong results are more common in it than they were.
# Tested on: Mycobacterium tuberculosis
# Assay: Cornell - Phenotypic assay to identify agents that inhibit growth of Mycobacterium tuberculosis
# Type: functional
# Set-up: scale not given: direction of the effect not stated beside the values
SMILES,Percent Effect (10 mM; 10000 µM),"Percent Effect (10 mM, 10 mM as filed; unlikely as a test dose)"
CCn1ncc(-c2cc(C(F)(F)F)nc(N3CCC(N)CC3)n2)c1C,50.19%,–
Cc1nc(-c2ccncc2)ncc1C(C)NC(=O)CN1CCOC1=O (stereo unspecified),-51.46%,–
CN(C)C(=O)[C@@H]1CCO[C@@H]2CCN(Cc3ccc4c(c3)OCO4)C[C@@H]21.O=C(O)C(F)(F)F,-46.82%,–
N#Cc1ccc(C(=O)O)nc1/C=C/c1cccc(F)c1,2.587%,–
CN(C1CCCCC1)S(=O)(=O)N1CCN(Cc2ccco2)CC1,2.513%,–
CN(CCc1nccs1)C(=O)CC1(O)CCCCC1,19.59%,–
CC1c2cccn2CCN1C(=O)CCc1nc(-c2ccccc2)no1 (stereo unspecified),50.68%,–
Cn1ccc(NC(=O)CN2CCN(C3CCCC3)C(=O)C2)n1,47.35%,–
CNc1ccc(C2CN(c3nc(C)cc(C)n3)CCO2)nc1 (stereo unspecified),51.49%,–
OCCCN(CCn1cncn1)c1ccccc1,-44.33%,–
O[C@@H]1C[C@H]2CN(Cc3ccccc3)[C@H](Cc3ccccc3)CN2C1,7.945%,–
Cc1cnc(NC(=O)N2CCCC2)s1,13.69%,–
CN(C)c1cc(C2CCCN(C(=O)c3noc4c3CCCC4)C2)ccn1 (stereo unspecified),38.49%,–
CCOC(=O)CC(c1cccc(OC)c1OC)c1c(C)[nH][nH]c1=O (stereo unspecified),–,39.38% and 50.02%
COc1cccc(Cn2ncnc2CCSC)c1,21.64%,–
Cc1nnc2ccc(N3CCC4(CCOC4)C3)nn12 (stereo unspecified),16.18%,–
O=C1CC(c2ccccc2)C2(CCN(Cc3ccccn3)CC2)N1 (stereo unspecified),1.787%,–
CCN(C(=O)CCc1ccc2[nH]ccc2c1)C1CC(=O)NC1=O (stereo unspecified),14.54%,–
CNC(=O)NC(=O)CN(C)C(c1cccnc1)c1ccc(F)cc1F (stereo unspecified),14.91%,–
COc1ccc(C2(NCc3c(C)nc4c(C)cccn34)CCCC2)cc1.O=C(O)CC(O)(CC(=O)O)C(=O)O,60.04%,–
CCCn1cc(-c2ccnc(NC3CCc4ccccc4C3)n2)c(C)n1 (stereo unspecified),8.734%,–
Cn1cc(N2C(=O)CC[C@@H]3[C@H]2CCN3Cc2cccc(C#N)c2)cn1.O=C(O)C(F)(F)F.O=C(O)C(F)(F)F,14.16%,–
Cc1oc(C)c(C(=O)NS(=O)(=O)c2ccc3c(c2)OCCO3)c1Br,6.395%,–
COc1cccc(CN(C)C(=O)CCC(=O)c2ccc(Cl)cc2)c1OC,54.4%,–
O=C(O)C(F)(F)F.c1cncc(C2CC3(CCN(c4cnccn4)CC3)c3ccccc32)c1 (stereo unspecified),50.88%,–
Cc1ccccc1C(=O)N1C[C@@H](O)[C@H](N2CCOCC2)C1,51.24%,–

SMILES,Percent Effect (10 mM; 10000 µM),"Percent Effect (10 mM, 10 mM as filed; unlikely as a test dose)"
CCNC(=O)c1ccc(NC(=O)N(C)Cc2cccn2C)c(C)c1,26.39%,–
COCC1c2nnn(CC3CC3)c2CCN1Cc1ccncc1.O=C(O)C(F)(F)F.O=C(O)C(F)(F)F (stereo unspecified),18.59%,–
COCCC(=O)Nc1nccn1Cc1ccc(Br)cc1,27.83%,–
Cc1ccc(-c2noc(CN3CC(n4cc(C)cn4)C3)n2)cc1,41.03%,–
N[C@@H]1CCC[C@@H](Oc2ccc(F)cc2Oc2ccccc2)[C@@H]1O,-14.7%,–
O=C(O)C(F)(F)F.O=C1COC2(CCN(Cc3nccs3)CC2)CN1c1ccccc1,8.785%,–
O=S(=O)(NC1CCC2(CC1)OCCO2)c1ccccc1Br,9.266%,–
Cc1cccc(NC2CCN(C(=O)Nc3cccc4[nH]ccc34)CC2)n1,103.5%,–
COc1ccc(S(=O)(=O)Nc2cnc(N(C)C)nc2)cc1,-14.34%,–
O=C(c1cnc(-c2cccnc2)nc1)N1CCSCC1,-5.308%,–
COCC(=O)NC[C@]1(O)CN(Cc2ccc3c(c2)OCCO3)C[C@H]1O,24.95%,–
CCn1nc(C)c2ncnc(N(C)C)c21,-48.95%,–
Cc1ccc(C2(CN3CCN(Cc4cn(C)nc4C)CC3)CC2)cc1.Cl,56.88%,–
c1cnc(CC2COCCN(C3CCCCC3)C2)cn1 (stereo unspecified),63.08%,–
CCOc1cccc(COC(=O)c2ccc(Cl)cn2)n1,25.49%,–
Cc1cc(C)n(CC2CN(CCC(=O)NC3CCCCC3)CCO2)n1 (stereo unspecified),-4.136%,–
Cc1nn(C)c(N(C)C)c1CNC(C)COc1cccc(F)c1 (stereo unspecified),24.93%,–
Cc1[nH]/c(=N\C(=O)c2csc(NC3CC3)n2)sc1C,53.16%,–
O=C(c1ccc(-n2cnnc2)cc1)N1CCCC(n2ccnc2)C1 (stereo unspecified),15.63%,–
CCOc1ccc(NC(=O)c2cc(C)c(C)o2)cc1CO,22.28%,–
COC(=O)c1sccc1S(=O)(=O)N1CCC(Oc2cnccn2)CC1,11.89%,–
CC(C)Cn1nc2ccc(S(=O)(=O)N3CCC(C)CC3)cn2c1=O,2.551%,–
CCc1nc(NS(=O)(=O)c2cccc(F)c2C)no1,37.51%,–
CCOC(=O)[C@@H]1[C@@H](O)C(=O)N(C)C12CCN(C(=O)OC)CC2,-16.14%,–
CCc1ccc(CN(Cc2ccccc2)CC(C)CO)nc1 (stereo unspecified),46.77%,–
COc1ncc(-c2c(C#N)c(N)nc3c2CCc2[nH]ccc2-3)cn1,19.25%,–

SMILES,Percent Effect (10 mM; 10000 µM),"Percent Effect (10 mM, 10 mM as filed; unlikely as a test dose)"
COCCN1CCCC(c2nc(C)n3c(C)c(C)sc23)C1 (stereo unspecified),6.759%,–
Cc1nn(CCO)c(C)c1CNC1CCOc2ccccc21.Cl (stereo unspecified),28.69%,–
Cc1cccc(OC2CCN(C(=O)c3ccc4c(c3)OCO4)CC2)n1,37.52%,–
Cc1nc(C)n(CC2CCCN2CCCc2nc3ccccc3o2)n1 (stereo unspecified),0.1227%,–
CN1CCC(N(CCc2ccccc2)C(=O)COCC2CCCO2)CC1 (stereo unspecified),41.94%,–
COc1ncccc1CNCc1c(C(C)C)nn(C)c1N(C)C,63.07%,–
COc1c(CNCc2nnc3n2CCCCC3)c(C(C)C)nn1C.Cl,-4.214%,–
O=C(CN1CCc2sccc2C1)Nc1ccnc2ccnn12,105.2%,–
Cc1cccc(-c2ccc(C(=O)N3CCN(C(C)C)CC3)c(=O)[nH]2)c1,26.41%,–
Cc1ccc(C(=O)N2CC[C@@]3(C[C@@H](NS(C)(=O)=O)CCO3)C2)s1,6.984%,–
Cc1cnn(C2CN(Cc3nc4cc(Cl)ccc4n3C)C2)c1,63.15%,–
COc1cccc(NC(=O)c2nc3ccccc3n(C)c2=O)c1,19.08%,–
NC(=O)C1CCN(C(=O)NC2CCN(CC3CCCC3)C2)CC1 (stereo unspecified),21.86%,–
Nc1nc2c(s1)C(c1c(F)cccc1Cl)CC(=O)N2 (stereo unspecified),103.5%,–
O=C(c1cc(COc2ccc3c(c2)OCO3)[nH]n1)N1CCOCC1,35.93%,–
COc1ccc(CN(C)C(=O)CCC(=O)c2cccs2)c(OC)c1OC,32.22%,–
COc1cccc(CN2CCCCCC2c2cccs2)c1O (stereo unspecified),38.44%,–
Cc1cc(-c2cnc(NCc3ccccn3)nc2C(C)C)on1,76.78%,–
CCCN(CC(=O)NC)C(=O)c1ccc(-c2nc(C)cs2)cc1,8.736%,–
Cc1cncc(C2CCN(Cc3ccncc3)CC2)n1,18.56%,–
COc1cc(CNc2ccc(Cl)cc2)ccc1OCC(=O)O,-3.069%,–
CCc1noc(CN2CCN(CC(O)c3ccccc3)CC2)n1 (stereo unspecified),-1.918%,–
CCc1nnc(Nc2cc(C)nc(C3CN(C(=O)C(C)C)CCO3)c2)s1 (stereo unspecified),1.783%,–
CC1(CNC(=O)NCc2ccsc2)CCCS1 (stereo unspecified),1.003%,–
CNC(=O)c1cc(NC(=O)Nc2cnn(CC(C)C)c2)ccc1F,69.74%,–
CCOc1ncccc1CNS(=O)(=O)c1ccc2c(c1)CCC2,13.09%,–

SMILES,Percent Effect (10 mM; 10000 µM),"Percent Effect (10 mM, 10 mM as filed; unlikely as a test dose)"
O=C(c1cnc2ccc(F)cc2c1NCc1ccccn1)N1CCCC1,5.685%,–
COc1ccc(OC)c(C2CCN(CC(C)(C)N3CCOCC3)C2)c1 (stereo unspecified),-53.82%,–
Cc1cc(N(C)CCC(O)c2ccccc2)n2nccc2n1 (stereo unspecified),-28.51%,–
COc1ccc(C)cc1NC(=O)Nc1cnc(O)nc1O,28.36%,–
COCc1cc(CNCc2c(C)n(CC(N)=O)c3ccccc23)n[nH]1,35.48%,–
Oc1ccc(Cl)cc1CNCc1ccccc1C(F)(F)F,6.779%,–
O=C(O)c1ccnc2c(Br)cccc12,13.48%,–
CC(=O)N1CCC(C(=O)NC2CCc3nccn3C2)CC1 (stereo unspecified),-4.558%,–
N[C@@H](Cc1ccccc1)c1nnc(S(=O)(=O)Cc2ccccc2)o1,-19.29%,–
Cc1nc(C)c(C(C)NCc2c(C)nn(C)c2N(C)C)s1 (stereo unspecified),45.94%,–
COc1ccc(OC)c(Sc2ncccc2C(=O)NCCSC)c1,-9.266%,–
O=C(NCCn1ccnc1)N1CCN(Cc2cccs2)CC1,-4.677%,–
CNC(=O)[C@H]1C[C@@H]2CN(C(=O)c3ccc(C)o3)C[C@@H]2N1S(C)(=O)=O,18.79%,–
CSc1nsc(SCC(=O)c2cc3c(cc2Cl)NC(=O)C3)n1,71.22%,–
CCCc1nc(N[C@H]2COC[C@@H]2N2CCCCC2)c2cnn(C)c2n1,6.118%,–
CCc1cc(=O)[nH]c(-n2nc(C3CC3)cc2NC(=O)C2CC2)n1,108.9%,–
NC(=O)c1cnc(NC2CCN(c3ccccn3)CC2)c(Cl)c1,18.4%,–
N#CCc1ccc(NC(=O)CNc2ccc(Br)cc2F)cc1,10.15%,–
O=C(CCc1ccco1)N1CCC(Nc2cccnn2)CC1,-37.65%,–
COc1ccccc1OCC(=O)NS(=O)(=O)c1ccccc1Br,29.83%,–
CCCn1nccc1C(=O)Nc1nc(C)c(C)s1,63.52%,–
CN1CCCc2cc(-c3cncn3CCNC3CCS(=O)(=O)C3)ccc21.Cl (stereo unspecified),6.115%,–
CCCN(CC1CC1)C(=O)Nc1ccc(N2CCSCC2)cc1C,108.2%,–
